The list is not random: actives were taken first. Their share in the collection is about 4.5%.
GDH-TPI counter: GDH-TPI coupling enzyme inhibitors, primary screen, artefact control for M. tuberculosis FBA inhibitor project, biochemical, absorbance, full deck. GDH-TPI coupled enzyme counterscreen, NADH absorbance. inhibition, % at 4.8 µM. hit rate 1.2% among 360,000; in the data active = inhibition above about 30%;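 also: 0% = DMSO wells and 100% = wells lacking the enzyme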
PrP UTR inh: inhibition of PrP 5' UTR reporter expression. hit rate 0.35% among 340,000. AID 488862, 2010. cell-based PrP 5' UTR mRNA reporter, plate reader. inhibition, % (test concentration not listed); in the data active = inhibition above about 52%; also: 0 = median of the neutral control wells
BJeLR lethal: MLPCN primary cell-based screen for lethality selective to Ras in HRASV12 cells; BJeLR (HRASV12) viability, CellTiter-Glo ATP luminescence, 48 h; inhibition, % (test concentration not listed); hit rate 0.17% among 300,000; in the data active = inhibition above about 50%
PrPC TRFRET: inhibitors of human cell surface prion protein PrPC, primary screen, cell-based, TR-FRET. Major prion protein (Homo sapiens), P04156. TR-FRET read-out. inhibition, % at 13.8 µM. hit rate 0.43% among 370,000; in the data active = inhibition above about 24%; also: 0% = median of the test wells and 100% = reference compound wells
FBA Mtb inh: Mtb FBA enzyme inhibitors, primary screen, biochemical, fluorescence, strain H37Rv. inhibition, % at 1 µM. purified M. tuberculosis FBA, fluorescence read-out. hit rate 2.3% among 360,000. AID 588726, 2011; in the data active = inhibition above about 27%;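 also: 0% = vehicle and 100% = reference inhibitor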
Target sequence (P9WQA3 whole entry, looked up): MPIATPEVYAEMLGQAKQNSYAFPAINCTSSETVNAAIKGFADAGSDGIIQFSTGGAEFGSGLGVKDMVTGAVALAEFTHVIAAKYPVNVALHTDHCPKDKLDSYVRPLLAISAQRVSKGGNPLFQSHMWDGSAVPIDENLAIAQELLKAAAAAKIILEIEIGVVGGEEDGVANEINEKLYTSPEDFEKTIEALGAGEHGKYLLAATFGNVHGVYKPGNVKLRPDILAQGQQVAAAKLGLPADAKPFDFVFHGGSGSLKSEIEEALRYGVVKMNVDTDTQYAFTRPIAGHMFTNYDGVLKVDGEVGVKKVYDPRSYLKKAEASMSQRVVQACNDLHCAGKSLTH
PfHsp40 rescue: rescue of yeast from PfHsp40 toxicity, primary screen, S. cerevisiae, ATP luminescence | S. cerevisiae expressing PfHsp40, growth rescue | growth rescue, % at 12.5 µM | hit rate 0.68% among 340,000 | AID 504582, 2011; in the data active = growth rescue above about 28%, passing the limit was not always enough;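 also: yeast W303a lacking pdr1 and pdr3 grown in galactose medium; growth measured after three days at 30 °C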
Active calls of the source: *; . = no result given; + = active, no number.

SMILES | GDH-TPI counter | PrP UTR inh | BJeLR lethal | PrPC TRFRET | FBA Mtb inh | PfHsp40 rescue
Cc1cc(C#Cc2c(-c3ccccc3)n(C)c3ccccc23)ccc1F | 16 | -9 | -12 | -4 | 27* | 0
CSCC[C@H](NC(=O)C1CCN(S(=O)(=O)c2ccc(C)cc2C)CC1)c1nc2ccccc2[nH]1 | 5 | 4 | . | -5 | 2 | 1
Cc1nn(CCC(=O)NNC(=O)Nc2ccc(Cl)cc2)c(C)c1[N+](=O)[O-] | . | . | . | 4 | . | .
COc1ccc(F)cc1CN1CCN(C(=O)CCC(=O)Nc2nnc(CC(C)C)s2)CC1 | -2 | -13 | 62* | -1 | -2 | -1
O=C(CN1c2ccccc2Sc2ccccc21)NNC(=S)Nc1ccc(Cl)cc1 | -9 | -18 | 5 | -5 | 0 | 75*
O=C(c1cn2ccccc2n1)N1CCCC(Nc2ccc(F)c(F)c2)C1 (stereo not given) | -1 | 7 | 6 | -10 | 4 | -2
CCCCCCCCCCOC(=O)Cn1c(COc2cccc(C)c2)[n+](C)c2ccccc21 | 8 | -10 | 3 | 10 | -4 | 213*
Cc1cccc(N=Cc2c(O)n(-c3ccccc3C)c(=O)[nH]c2=O)c1 | 48* | -9 | -6 | 4 | -2 | -1
Cn1c(=O)[nH]c(=O)c2c1nc(N/N=C/c1cccnc1)n2Cc1ccc(Cl)cc1 | -1 | . | -8 | 1 | 2 | .
Cc1cccc(C)c1NC(=O)COc1ccc2c(C)c(Cc3ccccc3)c(=O)oc2c1C | 0 | -6 | -1 | -6 | 1 | 0
O=S1(=O)N=C(Nc2nc3c(s2)CCCC3)c2ccccc21 | 36* | -53 | . | -2 | 1 | 1
COc1cccc(-c2nc(-c3ccccn3)no2)c1OC | 0 | -73 | 1 | -7 | -3 | 1
N#Cc1nc(/C=C/c2ccccc2)oc1NCCCN1CCOCC1 | 26 | -39 | 5 | -14 | + | -1
O=C1CC2(CCN(S(=O)(=O)c3ccccc3F)CC2)Oc2ccccc21 | 0 | 1 | -4 | -8 | 6 | 0
CC1C[N+](=C2C=C(N3CCOCC3)CC(C)(C)C2)CC(C)O1 (stereo not given) | 61* | -5 | 6 | -1 | 5 | 0
COc1ccc([C@H]2OC(=O)C[C@@H]2C(=O)N2CCN(c3ccccc3F)CC2)cc1OC | . | . | . | -4 | . | .
Cc1cc(C)c(C(O)c2ncc(-c3ccccc3C)[nH]2)c(C)c1 (stereo not given) | 7 | . | . | -4 | 0 | .
COc1ccc(Nc2nc(N)nc(CSc3n[nH]c(-c4ccccc4)n3)n2)cc1 | 13 | -16 | 4 | -5 | 3 | -1
O=C(c1cc2ccccc2o1)N1CCN(c2ccccc2Cl)CC1 | -1 | -18 | 4 | -9 | 4 | 187*
c1ccc(-c2nc(NCc3cccnc3)c3oc4ccccc4c3n2)cc1 | 3 | -12 | 0 | 2 | 1 | 48*
N#Cc1nc(-c2cccs2)oc1N1CCOCC1 | 28 | -10 | -8 | -5 | + | -1
CC(C)Cn1c(-c2ccc(C#N)cc2)nc2c1c(=O)[nH]c(=O)n2CC(C)C | 10 | -6 | -6 | 4 | + | 0
COC(=O)Cn1cc(/C=N/NC(=O)c2ccc(C#N)cc2F)c2ccccc21 | 38* | -20 | 2 | -3 | -1 | 2
Nc1c(Cl)ncnc1N/N=C/c1ccc2ccccc2n1 | 18 | -22 | . | 5 | -4 | 503*
OC1c2cc(Br)ccc2N=C2CCCCCN21 (stereo not given) | 5 | . | . | -1 | 5 | .
SMILES | GDH-TPI counter | PrP UTR inh | BJeLR lethal | PrPC TRFRET | FBA Mtb inh | PfHsp40 rescue
CCOC(=O)C[n+]1ccc2c([nH]c3ccccc32)c1C | 3 | -18 | 0 | -1 | 135* | -1
CC(=O)Cc1nsc(NC(=O)c2ccccc2Cl)n1 | 1 | 9 | . | 5 | 0 | -2
COc1ccc(/C=N/Nc2cn[nH]c(=O)c2Cl)cc1 | 36* | -12 | -3 | -12 | 1 | -2
N#Cc1c(N)n(-c2ccc(N)cc2)c2nc3ccccc3nc12 | 0 | -5 | 2 | -25 | -3 | 0
CNc1oc(-c2ccccc2)nc1C#N | 0 | -8 | 0 | 0 | 181* | 2
O=C(CCN1C(=O)[C@@H]2Cc3ccccc3CN2C1=O)NCc1ccc(Cl)cc1 | -10 | -10 | 9 | -11 | -3 | -1
CC(=O)c1cccc(-c2ccnc3c2CC(C(=O)NCCc2ccccc2)O3)c1 (stereo not given) | 2 | . | . | 7 | -3 | .
O=C(Nc1ccc(/C=C/c2nc3ccccc3o2)cc1)c1cccc(C(F)(F)F)c1 | 36* | -24 | 11 | 2 | 4 | 1
NNc1nc(-c2ccccc2)c2ccccc2n1 | 13 | 11 | 6 | -3 | 0 | 3
C[C@H]1[C@@H](NC(=O)c2ccc(Cl)cc2)CC[C@@]23CCCN2C(=O)CCC[C@@H]13 | . | . | . | -6 | . | .
O=C(c1cccc([N+](=O)[O-])c1)N1CCCC(C(=O)N2CCN(c3ccccc3)CC2)C1 (stereo not given) | 1 | -18 | -18 | -1 | -3 | 0
COc1ccc2cc(C=NS(=O)(=O)c3ccc(C)cc3)n(C)c2c1 | 35* | -11 | . | 0 | 1 | 0
COc1cccc(NC(=O)Nc2c(-c3ccc(F)cc3)nc3ncccn23)c1 | . | . | . | 1 | . | .
CCC(C)c1ccc2oc(-c3ccc(NC(=O)c4ncn[nH]4)cc3)nc2c1 (stereo not given) | 31* | -8 | -9 | 10 | 4 | -1
Cc1ccc(NC(=O)C2CCCN(c3nnc(-n4cccc4)s3)C2)c(C)c1 (stereo not given) | . | . | . | -4 | . | .
CCCc1cc(=O)[nH]c(SCC(=O)NC2CC2)n1 | 3 | 8 | . | 2 | 3 | -1
COc1ccc2oc(C(=O)OC(C)C(=O)Nc3ccc(N4CCOCC4)cc3)c(C)c2c1 (stereo not given) | 13 | -13 | . | 4 | 6 | -2
CCOC(=O)C(C)N1N=C(/C=C/c2ccc(C)cc2)CCC1=O (stereo not given) | 39* | -1 | 4 | -4 | -4 | -1
O=C1c2ccccc2NC(c2ccc(O)cc2)N1/N=C/c1ccc(O)cc1 (stereo not given) | 32* | -57 | -18 | 5 | 3 | 1
COc1ccc(/C=N\Nc2ccccn2)c(OC)c1 | 36* | -76 | 6 | 5 | -1 | -2
Clc1ccc(-c2cn3cccnc3n2)cc1 | 12 | -39 | 12 | -6 | + | 1

Source: PubChem
